Laboratory results taken from PubChem BioAssay AID1159604 (The Scripps Research Institute Molecular Screening Center, 2016).
Some of the results follow. Values without a mark were called inactive. Activity calls are given as the source filed them.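 How the source made its calls: active means IC50 of 10 µM or lower in the counterscreen; inactive means IC50 above 10 µM.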

Assay: AlphaScreen signal interference by compounds, dose response, artefact control for ASK1 inhibitor project, biochemical, TruHits beads (AID 1159604);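 further: loss of AlphaScreen light from TruHits beads alone with no ASK1 enzyme present; potency of signal reduction so a low IC50 flags an assay artifact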
Details: signal interference counterscreen

CN1CCN(c2nc(C3COc4ccccc4O3)nc3ccc(-c4cn[nH]c4)cc23)CC1 (configuration not stated)
IC50: > 19.2 µM

c1ccc(-c2ncn[nH]2)c(Nc2ccnc(Nc3ccc(N4CCOCC4)cc3)c2)c1
IC50: > 19.2 µM

COc1cc2nc(Nc3cccc(N(C)C)c3)nc(Nc3cc(OC)c(OC)c(OC)c3)c2cc1OC
IC50: 8.29 µM (active)

FC(F)(F)c1cccc(CNc2nc(N3CCN(Cc4ccc5c(c4)OCO5)CC3)nc3c2ncn3-c2ccccc2)c1
IC50: > 20.1 µM

FC(F)(F)c1cccc(CNc2nc(N3CCN(c4ccccn4)CC3)nc3c2ncn3-c2ccsc2)c1
IC50: > 20 µM

Nc1nc(Nc2ccc(N3CCOCC3)cc2)cc(-c2ccc3[nH]ccc3c2)n1
IC50: 11.9 µM

Cc1ccccc1-c1cscc1Nc1cnn(-c2cccc(C(=O)Nc3ccc(N4CCOCC4)cc3)c2)c1
IC50: > 19.2 µM

Cc1cc(Nc2ccc3c(c2)OCO3)nc(Nc2cccc(N(C)C)c2)n1
IC50: 4.88 µM (active)

COc1ccc(CCNc2cc(C)nc(Nc3cccc(N(C)C)c3)n2)cc1
IC50: 4.77 µM (active)

Fc1cnc(Nc2ccc(N3CCNCC3)cc2)cc1-n1cnc(Nc2ccccc2)n1
IC50: > 19.2 µM

COc1cc(Nc2nc(N3CCc4ccccc4C3)nc3c2ncn3-c2ccccc2)cc(OC)c1OC
IC50: > 20.1 µM

FC(F)(F)c1cccc(CNc2nc(Nc3ccc(N4CCOCC4)cc3)nc3c2ncn3-c2ccsc2)c1
IC50: > 20.1 µM
